Assay outcomes as filed in PubChem.
Compounds with a hit are over-represented: about 19% of the library has one in this group of screens.
DT40 TDP1 no CPT = qHTS for Inhibitors of human tyrosyl-DNA phosphodiesterase 1 (TDP1): qHTS in cells in absence of CPT; DT40 Tdp1-/- hTDP1 cells, no CPT, ATP luminescence, 48 h; Potency, µM (series often up to 46.2 µM), without a hit: at the highest dose activity change, negative = growth inhibition, actives largely listed as inhibitors; 420,000 tested, 15% active; note: potency is the fitted concentration of half-maximal effect; nearly all actives have a fitted effect of over 55% in size
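DT40 Tdp1-/-;hTDP1 cells, no CPT (DMSO vehicle only), 400 cells/well; compounds pin-transferred; ≥48 hr, 37 °C; CellTiter-Glo 30 min RT dark, luminescence read.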
DT40 TDP1 CPT = growth inhibition of DT40 Tdp1-/-;hTDP1 cells with camptothecin (screen for TDP1 inhibitors); chicken DT40 Tdp1-/-;hTDP1 cells + 20 nM CPT, ATP luminescence, 48 h; Potency, µM (top dose mostly 46.2 µM), for inactives: at the top dose activity change, negative = growth inhibition, usual class: inhibitors; 420,000 tested, 12% active; note: potency is the fitted concentration of half-maximal effect; nearly all actives have a fitted effect of over 55% in size
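Chicken DT40 Tdp1-/- cells stably complemented with human TDP1 were seeded at 400 cells/well in medium containing 20 nM camptothecin, exposed to pin-transferred compounds, and grown at 37 °C for at least 48 hr. Viability was read as ATP luminescence.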
HT1080 IDH1KD tx = HT-1080 IDH1 knockdown cell toxicity (counter line) | AID 686971 | 360,000 tested, 2% active | Potency, µM (top dose mostly 46.1 µM), for inactives: at the top dose activity, negative = toxicity, most hits filed as cytotoxic | HT-1080 IDH1 knockdown viability, ATP luminescence, 48 h;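 note: potency is the fitted concentration of half-maximal effect; 0% = DMSO wells and -100% = cell-free medium wells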
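Using the IDH1-knockdown HT-1080 line run in the same batch and compound series as the NT line, viability after 48 h at 37 °C was determined by CellTiter-Glo luminescence and expressed as % activity.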
IL1B secr inh = blocks inflammasome-driven IL-1 beta release; activity change, % at 57.5 µM; 360,000 tested, 4.7% active; THP-1 LPS/ATP IL-1B secretion, AlphaLISA, 16 h; stronger effect = lower value; in the data active = activity change below about -50%; inconclusive = mostly about -30% to -49%
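THP-1 cells pretreated 1 hr with compounds (up to 57.5 uM final), then stimulated with LPS (250 ng/mL final) plus ATP (1.25 mM final); secreted IL-1B measured by AlphaLISA after 16 hr, decreased signal indicating inhibition.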
HT1080-NT tox = kills 2HG-producing HT-1080-NT fibrosarcoma cells. Potency, µM (highest dose often 46.1 µM), for inactives: top-dose activity, negative = less viability, hits mostly cytotoxic. 360,000 tested, 1.6% active. HT-1080-NT fibrosarcoma viability, CellTiter-Glo ATP luminescence, 48 h;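 note: NT is the 2HG producing partner of a matched IDH1 knockdown line; potency is the fitted concentration of half-maximal effect; 0% = DMSO-treated cells and -100% = media-only wells without cells; nearly all actives have a fitted effect of over 55% in size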
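Fibrosarcoma NT cells, 750 per well in 5% FBS RPMI, were exposed to compound for 48 hours. Viability: CellTiter-Glo luminescence.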
Active calls of the source: *; i = inactive; ? = inconclusive; · = no result given; [ ] = remark or other dose. Unless noted, calls come from the whole dose curve; as a rule, active = well fitted curve in the direction sought with a large enough effect; inconclusive = small, poorly fitted or top-dose-only effect, or another doubt; inactive = no such curve, though single readings can be large; an effect the other way counts as inactive or inconclusive. Unless noted, % is set by controls: 0 for no effect and ±100 for the full control effect.

SMILES	DT40 TDP1 no CPT	DT40 TDP1 CPT	HT1080 IDH1KD tx	IL1B secr inh	HT1080-NT tox
Cc1oc(-c2ccccc2Cl)nc1CS(=O)(=O)CC(=O)NCc1ccc(F)cc1	18µM*	?	·	·	·
c1ccc(OCCn2cnc3ccccc32)cc1	?	?	16%	-4	3%
COc1cc2c(cc1NC(=O)Cc1ccc(C)cc1)oc1ccccc12	?	?	28%	-15	?
CCOC(=O)N1CCN(C(=O)CN2C(=O)NC(c3ccccc3)(c3ccccc3)C2=O)CC1	-21%	9%	-16%	24	-16%
COc1cccc(NC(=O)CCC2CCN(C(=O)c3sccc3C)CC2)c1	21µM*	21µM*	-9%	0	-12%
Cc1ccc(C(=O)NC(=S)Nc2ccc(N3CCOCC3)cc2)cc1C	15µM*	?	1%	0	1%
C/C(N)=C(/C#N)C(=O)COC(=O)Cc1coc2ccc3ccccc3c12	-20%	-14%	-1%	16	-7%
CCOC(=O)C1=CCN(S(=O)(=O)c2ccc(C)cc2)C1c1ccc(C(C)C)cc1 (centres undefined)	18µM*	18µM*	?	17	-26%
O=C(O)COCC(=O)N1CCCN(c2ccc(C(F)(F)F)cn2)CC1	-3%	-5%	17%	20	14%
CC(=O)Nc1sc2c(c1CN1CCCC1)CCCC2	-1%	4%	12%	2	10%
COc1cc(C2CC(=O)N(c3ccccc3)C3=C2C(=O)OC3)cc(OC)c1OC (centres undefined)	-7%	1%	·	·	·
Cc1ccc(C)c(-n2c(-c3csc(C)c3)n[nH]c2=S)c1	-17%	-36%	10µM*	-2	?
COc1cccc(NC(=O)c2cccc(C)c2[N+](=O)[O-])c1	-22%	9%	2%	20	-1%
Oc1c(C(c2ccccc2Cl)N2CCCC2)ccc2cccnc12 (centres undefined)	16µM*	15µM*	?	88	?
O=C(CCS(=O)(=O)c1cccs1)N1CCN(c2ccc(F)cc2)CC1	-29%	-28%	-11%	8	-1%
Nc1nc(NCCN2CCOCC2)nc(NCc2ccccc2)c1[N+](=O)[O-]	18µM*	?	-13%	-2	-6%
C=CCc1c(Cl)nc(C)nc1NCc1ccccc1	?	?	?	-10	-29%
CCOC(=O)N1CCC(NC(=O)CS(=O)Cc2nc(-c3ccccc3C)oc2C)CC1 (centres undefined)	-20%	?	-1%	11	25%
Cc1ccc(Nc2sc(C(=O)c3ccccc3)c(N)c2C(=O)Nc2ccc(Cl)cc2)cc1	18µM*	?	·	·	·
O=C(Nc1cccc(Cl)c1)NC1CCS(=O)(=O)C1 (centres undefined)	10%	4%	20%	3	7%
O=C(O)COc1ccc2c(c1)O/C(=C\c1cccs1)C2=O	-3%	-13%	12%	-4	1%
O=C(Cn1c(=O)c2cccn2c2ccccc21)Nc1cc(F)ccc1F	?	?	-2%	29	-3%
CC(C)OCc1cc(CN2CCN(c3ccccc3)CC2)c(O)c2ncccc12	3.3µM*	4.6µM*	·	·	·
COc1ccc(OC)c2nc3c(C(=O)NCCN(C)C)cccc3nc12	2.6µM*	1.6µM*	21µM*	-100*	?
O=C(Nc1nnc(-c2cccs2)s1)C1CC1	-1%	18%	3%	14	-13%
SMILES	DT40 TDP1 no CPT	DT40 TDP1 CPT	HT1080 IDH1KD tx	IL1B secr inh	HT1080-NT tox
O=C(Nc1ccc(NS(=O)(=O)c2ccccc2)cc1)c1ccc(Cl)cc1	-12%	-21%	-11%	1	-4%
Cc1cc(C)nc(Nc2nc(C(N)CCc3ccccc3)cs2)n1 (centres undefined)	21µM*	?	?	-21	?
Cc1[nH]n(-c2c(Cl)cc(Cl)cc2Cl)c(=O)c1C=Nc1ccc(S(=O)(=O)N2CCOCC2)cc1	12%	10%	5%	5	13%
CCCCCC(=O)N1C[C@H](n2cc(COC(=O)c3ccccc3)nn2)[C@@H](O)C[C@@H]1c1ccc(Cl)cc1	16µM*	?	?	-1	?
O=C(NNC(=S)Nc1ccc(F)c(Cl)c1)C1CC1	9%	43%	9%	3	3%
Cc1ccc(C2(C)CC(C)(C)N(C(=O)CSc3nnc(C)s3)c3ccccc32)cc1 (centres undefined)	16µM*	21µM*	?	-85*	?
CN(C)c1ccc(C(=S)N2CCN(c3ccc([N+](=O)[O-])cc3)CC2)cc1	21µM*	15µM*	-18%	-22	-14%
O=S(=O)(c1ccc(S(=O)(=O)N2CCOCC2)cc1)N1CCCC1	-5%	7%	17%	10	7%
Cc1cccc(C(=O)Nc2c(C(=O)N(C)C)cnn2-c2ccccc2)c1	-1%	-27%	10%	3	1%
CCC(=O)Nc1ccc2c(c1)nc(CN1CCN(C(C)=O)CC1)n2C	-28%	-6%	6%	4	7%
O=Cc1cc(N=Nc2cccc(C(=O)O)c2)ccc1O	?	-22%	15µM*	28	?
COC(=O)C1=C(C)N(Cc2ccccc2)C(=NCc2ccc3c(c2)OCO3)N[C@H]1c1ccccc1	18µM*	?	-3%	-57*	-9%
CNC(=O)COc1coc(CN2CCN(c3ccccc3OC)CC2)cc1=O	7%	9%	1%	25	15%
CCCCCCCCCOC(=O)C[n+]1csc(CCO)c1C	10µM*	?	0%	-19	4%
N=c1sccn1CC(=O)Nc1cc(S(=O)(=O)N2CCCC2)ccc1Cl	1%	3%	32%	-6	5%
CS(=O)(=O)N(Cc1ccccc1)c1ccccc1C(=O)N1CCN(c2ccccc2)CC1	16µM*	21µM*	-13%	0	0%
CC(NNC(=S)N1CCN(c2ccccn2)CC1)c1nccc2ccccc12 (centres undefined)	0.018µM*	0.0092µM*	?	-101*	-19%
COc1ccc(N2CCN(c3nc(Cl)nc(Nc4ccc(F)cc4)n3)CC2)cc1	18µM*	18µM*	-21%	-79*	-15%
Nc1sccc1C(=O)NC1CC1	-7%	10%	17%	-4	22%
CO/N=C/c1ccc(N2CCN(C(=O)c3ccc(C)cc3)CC2)c([N+](=O)[O-])c1	15µM*	18µM*	-11%	-6	4%
COc1ccc2c(c1)O/C(=C\c1sccc1C)C2=O	18µM*	?	13%	i	15%
Cc1ncc2c(c1CNC(=O)/C=C/c1cccs1)CCN(C(=O)c1cc(C(C)C)on1)C2	-13%	6%[9.04 µM]	·	·	·
CCc1nc2ccc(C(=O)Nc3ccc(OC)c(OC)c3)cn2c1N(C)Cc1ccc(N(C)C)cc1	?	?	5%	8	5%
COc1ccc(OC)c(S(=O)(=O)N2CC=C(c3c(C)n(CC(=O)N4CCCC4)c4ccccc34)CC2)c1	18µM*	16µM*	·	·	·
c1ccc2c(c1)ncn2CCCOc1ccc2c(c1)CCC2	21µM*	?	?	-53*	?
